Measured values: PubChem BioAssay
The source made the active and inactive calls.

Assays:
[1] = optical density shifts of acrAB sulA E. coli – strain DRC41, OD650, 48 h, E. coli filamentation inducer project, primary screen (AID 1152); conditions: higher = more signal, called active from +8 up or from −8 down;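 also: E. coli MC1000 strain DRC41 lacking acrAB efflux pump and sulA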
[2] = probe aLefty1 binding on compound microarray – biochemical, small-molecule microarray, 635/667 nm fluorescence, primary screen (AID 1153); conditions: higher = more signal;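 also: score merges spot fluorescence with signal-to-noise ratio from the scanned slide images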
[3] = plasmodial surface anion channel blockers, osmotic lysis – cell-based, P. falciparum Indochina, OD700, 1 h, primary screen (AID 1154); conditions: P. falciparum Indochina infected RBC osmotic lysis, higher = more signal, called active from +8 up or from −8 down
[4] = plasmodial surface anion channel blockers, osmotic lysis – cell-based, P. falciparum Indochina, OD700, 2 h, primary screen (AID 1155);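 also: lysis reports solute entry through the parasite surface anion channel PSAC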; conditions: P. falciparum Indochina infected erythrocytes, higher = more signal, called active from +8 up or from −8 down
[5] = changes in parasitized red cell lysis, either direction – P. falciparum Indochina, OD700, 3 h, PSAC antagonist project, primary screen (AID 1156); conditions: P. falciparum-infected erythrocytes, osmotic lysis, higher = more signal, called active from +8 up or from −8 down
[6] = plasmodial surface anion channel blockers, osmotic lysis – cell-based, P. falciparum Indochina, OD700, 18 h, primary screen (AID 1157); conditions: P. falciparum Indochina infected erythrocytes, osmotic lysis OD700, 18 h; higher = more signal, called active from +8 up or from −8 down
[7] = S6 kinase pathway phospho-S6 level changes – cell-based, A549, cytoblot, luminescence, serum-stimulated, primary screen (AID 1158); conditions: 5 h, higher = more signal;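 also: serum-stimulated A549 lung adenocarcinoma cells; signal is phosphorylated S6 detected by cytoblot immunostaining with HRP secondary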
[8] = target: NADPH oxidase 2 (Homo sapiens) (UniProt P04839); experiment: compounds shifting NOX2 Amplex Red fluorescence – cell-based, HEK293-NOX2, PMA-stimulated, NOX inhibitor project, primary screen (AID 1159); conditions: 45 min, higher = more signal, called active from +8 up or from −8 down; also: test concentration not given here
NADPH oxidase 2 (Homo sapiens), sequence (P04839 whole entry, looked up): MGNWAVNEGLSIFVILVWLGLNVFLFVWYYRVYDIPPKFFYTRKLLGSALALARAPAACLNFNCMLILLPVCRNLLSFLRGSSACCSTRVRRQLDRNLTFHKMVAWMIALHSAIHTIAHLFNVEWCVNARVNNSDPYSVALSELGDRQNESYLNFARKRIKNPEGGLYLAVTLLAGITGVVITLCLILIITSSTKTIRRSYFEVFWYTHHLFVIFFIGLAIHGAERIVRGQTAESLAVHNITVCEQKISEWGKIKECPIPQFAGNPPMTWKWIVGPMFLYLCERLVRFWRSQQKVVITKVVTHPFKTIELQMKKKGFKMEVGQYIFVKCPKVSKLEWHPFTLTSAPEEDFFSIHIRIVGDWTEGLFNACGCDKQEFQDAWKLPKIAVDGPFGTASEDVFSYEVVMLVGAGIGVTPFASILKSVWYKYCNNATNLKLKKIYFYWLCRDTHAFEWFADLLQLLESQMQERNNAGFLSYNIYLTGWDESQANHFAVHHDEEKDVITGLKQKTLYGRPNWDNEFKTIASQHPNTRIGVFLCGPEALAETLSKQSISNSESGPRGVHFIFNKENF

[9] = target: NADPH oxidase 4 (Homo sapiens) (UniProt Q9NPH5); experiment: compounds shifting NOX4 Amplex Red fluorescence – cell-based, HEK293-NOX4, tetracycline-induced, NOX inhibitor project, primary screen (AID 1160); conditions: HEK293-NOX4, Amplex Red H2O2 fluorescence, 45 min; higher = more signal, called active from +8 up or from −8 down
NADPH oxidase 4 (Homo sapiens), sequence (Q9NPH5 whole entry, looked up): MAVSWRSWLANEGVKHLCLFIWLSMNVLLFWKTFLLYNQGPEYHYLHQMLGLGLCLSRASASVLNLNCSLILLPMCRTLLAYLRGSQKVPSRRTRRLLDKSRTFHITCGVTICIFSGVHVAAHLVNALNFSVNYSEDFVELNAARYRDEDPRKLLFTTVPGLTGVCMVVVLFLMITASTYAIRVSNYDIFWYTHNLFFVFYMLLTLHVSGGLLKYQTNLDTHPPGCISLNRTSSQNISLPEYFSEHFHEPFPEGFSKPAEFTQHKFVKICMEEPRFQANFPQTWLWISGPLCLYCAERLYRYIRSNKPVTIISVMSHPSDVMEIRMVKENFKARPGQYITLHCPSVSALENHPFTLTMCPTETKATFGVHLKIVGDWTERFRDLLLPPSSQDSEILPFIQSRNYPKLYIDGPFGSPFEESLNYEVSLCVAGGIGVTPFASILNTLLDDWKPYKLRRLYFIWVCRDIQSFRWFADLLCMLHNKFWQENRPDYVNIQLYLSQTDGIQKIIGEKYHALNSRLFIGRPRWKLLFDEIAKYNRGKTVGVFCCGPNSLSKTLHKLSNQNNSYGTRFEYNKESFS

[10] = target: NADPH oxidase 5 (Homo sapiens) (UniProt Q96PH1); experiment: compounds shifting NOX5 Amplex Red fluorescence – cell-based, HEK293-NOX5, NOX inhibitor project, primary screen (AID 1161); conditions: HEK293-NOX5, ionomycin, 45 min, higher = more signal
NADPH oxidase 5 (Homo sapiens), sequence (Q96PH1 whole entry, looked up): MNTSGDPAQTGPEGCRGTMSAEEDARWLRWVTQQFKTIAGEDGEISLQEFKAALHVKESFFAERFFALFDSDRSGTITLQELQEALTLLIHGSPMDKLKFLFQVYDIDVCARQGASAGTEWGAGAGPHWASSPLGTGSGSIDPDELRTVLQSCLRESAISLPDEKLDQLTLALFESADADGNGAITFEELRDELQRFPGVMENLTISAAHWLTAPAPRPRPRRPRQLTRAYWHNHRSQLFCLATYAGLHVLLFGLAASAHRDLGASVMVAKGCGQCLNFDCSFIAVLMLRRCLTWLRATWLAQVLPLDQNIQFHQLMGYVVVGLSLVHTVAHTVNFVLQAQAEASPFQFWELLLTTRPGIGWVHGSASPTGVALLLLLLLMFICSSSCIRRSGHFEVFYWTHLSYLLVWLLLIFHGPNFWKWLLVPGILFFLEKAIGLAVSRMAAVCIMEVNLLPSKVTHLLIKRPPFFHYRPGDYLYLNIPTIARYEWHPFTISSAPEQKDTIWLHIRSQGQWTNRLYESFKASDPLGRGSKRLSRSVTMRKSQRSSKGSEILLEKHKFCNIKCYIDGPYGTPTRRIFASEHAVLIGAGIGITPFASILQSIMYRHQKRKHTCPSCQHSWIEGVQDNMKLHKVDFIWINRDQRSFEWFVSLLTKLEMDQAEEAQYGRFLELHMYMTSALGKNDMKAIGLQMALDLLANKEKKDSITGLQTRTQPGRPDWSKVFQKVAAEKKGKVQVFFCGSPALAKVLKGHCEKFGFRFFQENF

[11] = compound effects on lung adenocarcinoma cell viability – A549, calcein-AM fluorescence, 48 h, basal, profiling panel (AID 1162); conditions: higher = more signal; also: test concentration not given here
[12] = compound effects on differentiated 3T3-L1 adipocyte viability – cell-based, 3T3-L1 adipocytes, calcein-AM fluorescence, 48 h, basal, profiling panel (AID 1163); conditions: 3T3-L1 adipocytes viability, higher = more signal; also: test concentration not given here
[13] = compound effects on hepatocellular carcinoma cell viability – HepG2, calcein-AM fluorescence, 48 h, basal, profiling panel (AID 1164); conditions: higher = more signal; also: test concentration not given here
[14] = compound effects on multiple myeloma cell viability – MM1S, calcein-AM fluorescence, 48 h, basal, profiling panel (AID 1165); conditions: higher = more signal; also: test concentration not given here
[15] = calcein-AM signal in unstimulated myeloma cells – cell-based, calcein-AM fluorescence, 48 h, PK04 Diversity Set, profiling panel (AID 1166); conditions: RPMI8226 myeloma viability, higher = more signal;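 also: cells grown under basal conditions without added stimulus; test concentration not given here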
[16] = JC-1 mitochondrial signal, unstimulated HepG2 cells – cell-based, JC-1 fluorescence, 24 h, 100 nL compound, profiling panel (AID 1167); conditions: HepG2 mitochondrial potential, higher = more signal; also: test concentration not given here
[17] = JC-1 mitochondrial signal, unstimulated adipocytes – cell-based, JC-1 fluorescence, 3T3-L1 adipocytes, 24 h, 100 nL compound, profiling panel (AID 1168); conditions: JC-1 mitochondrial fluorescence, higher = more signal, called active from +8 up or from −8 down; also: test concentration not given here
[18] = JC-1 mitochondrial signal, unstimulated myeloma cells – cell-based, JC-1 fluorescence, RPMI8226, 24 h, 100 nL compound, profiling panel (AID 1169); conditions: JC-1 mitochondrial potential fluorescence, higher = more signal; also: test concentration not given here
[19] = JC-1 mitochondrial signal, unstimulated MM1S myeloma – cell-based, JC-1 fluorescence, 24 h, 100 nL compound, profiling panel (AID 1170); conditions: MM1S mitochondrial potential, higher = more signal; also: test concentration not given here
[20] = resazurin metabolic signal in A549 cells – cell-based, resazurin fluorescence, 24 h, PK04 Diversity Set, profiling panel (AID 1171); conditions: A549 viability, higher = more signal, called active from +8 up or from −8 down; also: test concentration not given here

Row | SMILES | z-score [1] | composite z-score [2] | z-score [3] | z-score [4] | z-score [5] | z-score [6] | z-score [7] | z-score [8] | z-score [9] | z-score [10] | z-score [11] | z-score [12] | z-score [13] | z-score [14] | z-score [15] | z-score [16] | z-score [17] | z-score [18] | z-score [19] | z-score [20]
1 | CCOC(=O)C1=CCC(c2cc3ccccc3[nH]2)NC1 (stereo not given) | -0.92 (inactive) | 0.3 | 6.29 (inactive) | 1.16 (inactive) | 2.48 (inactive) | 0.829 (inactive) | 0.0315 | -0.246 (inactive) | 0.0972 (inactive) | 0.287 | -0.35 | -0.709 | 1.08 | 1.13 | 0.255 | 0.4 | 1.17 (inactive) | -0.0143 | -1.26 | -0.412 (inactive)
2 | CN1C(=O)C2C=CC(C(O)C(c3ccccc3)c3ccccc3)N(NC(=O)OC(C)(C)C)C2C1=O (stereo not given) | -1.41 (inactive) | 0.771 | 1.41 (inactive) | 0.742 (inactive) | -0.343 (inactive) | 0.804 (inactive) | -1.16 | -0.343 (inactive) | -4.7 (inactive) | -1.76 | -1.23 | -0.4 | -0.698 | -2.47 | -1.61 | -1.46 | -0.378 (inactive) | -0.654 | 0.455 | 0.383 (inactive)
3 | CO[C@@H]1COC(=O)CCC[C@@H](C)[C@H](OC)COC(=O)[C@H](Cc2ccccc2)NC(=O)CC=C[C@H]1C | 0.585 (inactive) | -0.235 | 1.99 (inactive) | 1.07 (inactive) | 1.21 (inactive) | 0.368 (inactive) | 1.02 | 0.0908 (inactive) | -0.255 (inactive) | -0.444 | 0.0498 | 0.134 | -0.829 | 0.355 | -1.25 | 2.07 | -1.18 (inactive) | 0.256 | -0.479 | 0.451 (inactive)
4 | COC(=O)[C@]1(CO)N=C(c2ccc(OCCCO)cc2)O[C@@H]1c1ccccc1N=[N+]=[N-] | 0.248 (inactive) | 0.191 | 18.3 (active) | 2.32 (inactive) | 1.49 (inactive) | 0.742 (inactive) | -0.315 | -0.502 (inactive) | 0.0857 (inactive) | -0.514 | -0.0196 | 0.909 | 0.45 | 0.512 | -0.172 | -0.177 | -0.464 (inactive) | 0.392 | -0.471 | -0.276 (inactive)
5 | CCOC(=O)CCN1C(=O)[C@H]2[C@H]3[C@H](O)[C@H](O)CC(=NOC[C@@H](O)COCc4ccco4)[C@@H]3CC[C@H]2C1=O | 0.401 (inactive) | 0.0861 | 3.93 (inactive) | 0.63 (inactive) | -0.403 (inactive) | 0.403 (inactive) | -0.426 | 0.48 (inactive) | 0.771 (inactive) | 0.6 | 0.14 | 0.171 | -0.324 | 0.366 | 0.557 | -0.906 | -0.125 (inactive) | -0.393 | -0.49 | -0.397 (inactive)
6 | CC(=O)OC[C@H]1O[C@@H](ON=C(C)CCN2CCc3nc(-c4ccccc4)c(-c4ccccc4)cc3C2)[C@H](OC(C)=O)[C@@H](OC(C)=O)[C@@H]1OC(C)=O | -1.59 (inactive) | 0.0355 | 1.12 (inactive) | 0.327 (inactive) | 0.993 (inactive) | 0.465 (inactive) | -0.225 | -1.13 (inactive) | 0.55 (inactive) | -3.13 | -0.21 | 0.565 | 0.69 | -0.0213 | -0.162 | 1.11 | -1.19 (inactive) | -0.522 | 0.231 | -0.282 (inactive)
7 | CCN1C(=O)[C@H]2[C@H]3[C@H](O)C=CC(=O)[C@@H]3CC[C@H]2C1=O | -0.474 (inactive) | -0.265 | -0.441 (inactive) | -0.343 (inactive) | -0.795 (inactive) | -0.21 (inactive) | 0.176 | 0.0244 (inactive) | -0.0152 (inactive) | -0.204 | 0.331 | 0.368 | 0.733 | -0.434 | 0.197 | 0.234 | -0.661 (inactive) | -0.408 | 1.5 | 0.459 (inactive)
8 | CO[C@@H]1COC(=O)[C@@H]2CCCN2C(=O)[C@@H](C)COC(=O)[C@H](COCc2ccccc2)NC(=O)CC=C[C@H]1C | -2.21 (inactive) | -0.111 | 0.553 (inactive) | 0.367 (inactive) | 1.29 (inactive) | 0.441 (inactive) | -0.493 | -0.363 (inactive) | -0.643 (inactive) | -0.159 | -0.427 | 0.169 | -1.5 | -0.329 | -0.0455 | -0.152 | -1.02 (inactive) | -0.156 | -0.683 | -0.366 (inactive)
9 | CC(=O)O[C@H]1C2=C(C(=O)[C@@H]3O[C@@H]31)[C@H]1C(C)O[C@@H]2[C@@]23C(=O)[C@@H]4O[C@@H]4[C@@H](O)C2=CO[C@H](C)[C@@H]13 (stereo not given in full) | -0.0954 (inactive) | -0.191 | -0.0129 (inactive) | -0.215 (inactive) | -0.0291 (inactive) | -0.12 (inactive) | -0.56 | 0.735 (inactive) | 0.358 (inactive) | -0.388 | -0.192 | -0.392 | -1.54 | -3 | -2.64 | -1.92 | -0.78 (inactive) | 0.151 | -1.05 | 0.4 (inactive)
